# Data reported in PubChem BioAssay AID868 (SRMLSC, 2007).
# About 3,500 (1.8%) of roughly 190,000 compounds were called active. The sample holds actives, similar compounds and a random draw of the others, so the mix is not that of the screen. Unmarked numbers belong to inactive results.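 The calls were made as follows: active = inhibition above a set limit, 3 SD over mean compound inhibition (cut at about 8.4% in these data); inactive = the rest.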
# Experiment: RAM signaling blockers in budding yeast – dse1pr::URA3 reporter, 5-FOA selection, primary screen (AID 868);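 also: 0% = DMSO-only wells with no growth and 100% = 10 µM 1-NA-PP1 full growth; inhibition rescues growth on 5-FOA so higher OD means more RAM inhibition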
# Conditions: S. cerevisiae dse1pr::URA3 reporter, 5-FOA growth OD615, 2 d; at 50 µM; active compounds read high; analog-sensitive cbk1-as2 kinase mutant strain
row,SMILES,inhibition
1,CCCNC(=O)c1c(Cl)cnn1-c1ccc(C)cc1,-1.52%
2,CCOC(=O)CC1C(=O)NCCN1C(=O)COc1ccc(Br)cc1C (centres undefined),-0.4%
3,Nc1nnc(SCC(=O)Nc2ccc3nc(SCC(=O)Nc4ccccc4)sc3c2)s1,9.31% (active)
4,COc1ccccc1NC(=O)/C=C/C(=O)O,2.02%
5,CCOC(=O)c1sc(/N=C/C2=C(O)CC(C)(C)CC2=O)c(C(=O)OCC)c1C,4.52%
6,CCC(C(=O)Nc1ccc(C(C)C)cc1)c1ccccc1 (centres undefined),3.4%
7,COC(=O)Cc1ccc(N(Cc2ccccc2F)S(=O)(=O)c2ccc(Br)cc2)cc1,6.05%
8,O=C1Cc2ccccc2Sc2ccc(Cl)cc21,9.58% (active)
9,N#Cc1c(C(F)(F)F)cc(-c2ccc(Cl)cc2)nc1SCC(=O)O,2.99%
10,Brc1ccc(C2=CC(c3ccco3)n3ncnc3N2)cc1 (centres undefined),0.23%
11,CCOC(=O)c1cc2occc2n1CC(=O)NC1CCC(C)CC1 (centres undefined),1.74%
12,O=C(COC(=O)c1ccc(Cl)nc1)NCc1cccs1,1%
13,O=C(NC1CC1)c1ccc(-c2ccccc2)cc1,1.25%
14,Cc1ncoc1C(=O)N1CCCC(C(=O)c2ccc3c4c(cccc24)CC3)C1 (centres undefined),1.14%
15,CC(C)Nc1nnc(SCC(=O)c2c[nH]c3ccccc23)s1,0.26%
16,CN(C)C(CNC(=O)Cc1ccc([N+](=O)[O-])cc1)c1ccccc1 (centres undefined),-0.62%
17,COC(=O)[C@H](C)[C@H]1C[C@]1(C)[C@H](NC(=O)OCc1ccccc1)c1ccccc1,8.31%
18,CCn1c(SCC(=O)Nc2ccc(S(=O)(=O)Nc3onc(C)c3C)cc2)nnc1-c1ccccc1,4.88%
19,CNC(=O)c1[nH]cnc1C(=O)N[C@@H](CC(C)C)C(=O)OC(C)(C)C,0.13%
20,CCN(CC)CC1(O)CCN(C(=O)c2ccc(Cl)c(Cl)c2)CC1,1.77%

row,SMILES,inhibition
1,O=C(NCc1ccccc1)C1=C[C@@H](C2CCCCC2)C[C@@H](OCc2ccc(CO)cc2)O1,16.7% (active)
2,COc1cc(/C=C2/C(=O)ON=C2C)ccc1OCc1ccccc1F,11.4% (active)
3,O=c1c2ccccc2c(-c2ccccc2)nn1Cc1ccccc1,6.51%
4,CCc1ccc2nc3sc(C(=O)Nc4nnc(CC)s4)c(N)c3cc2c1,8.98% (active)
5,Oc1c(Cl)cc(Cl)c(Cl)c1Cc1c(O)c(Cl)cc(Cl)c1Cl,12% (active)
6,CC(C)OCCCNC(=O)c1ccc(C2SCC(=O)N2Cc2ccco2)cc1 (centres undefined),1.08%
7,O=C(COC(=O)CNC(=O)c1ccccc1F)NCC(F)(F)F,3.2%
8,O=C(O)/C=C/c1cn(Cc2ccccc2)nc1-c1cccs1,4%
9,COC(=O)c1ccc(NC(=O)c2ccco2)cc1,0.13%
10,CNc1[nH]ncc1[N+](=O)[O-],0.14%
11,CCOc1ncccc1C(=O)OCC(=O)NC1CC1,-0.99%
12,CC(=O)c1ccc(S(=O)(=O)Nc2ccc(C(=O)NCC(c3ccccc3)N(C)C)cc2)cc1 (centres undefined),1.76%
13,Cc1ccc(-c2noc(CSc3nnc(-c4ccccc4)n3C)n2)cc1,2.09%
14,Cc1ccc(C(=O)NC(=S)NCc2cccnc2)cc1,5.38%
15,COc1cccc(NC(=O)CC2C(=O)NCCN2C(=S)Nc2ccc(F)cc2)c1 (centres undefined),4.21%
16,O=C1OCC2=C1C(c1ccccc1)CC(=O)N2c1cccc(F)c1 (centres undefined),0.77%
17,NS(=O)(=O)c1ccc(CCNC(=O)c2ccc([N+](=O)[O-])cc2[N+](=O)[O-])cc1,0%
18,CCNC(=S)N1CCC(c2nc3cc(C)c(C)cc3[nH]2)CC1,-0.13%
19,CCOC(=O)C1CCCN(C(=O)/C=C/c2ccc(OC)cc2)C1 (centres undefined),0.37%
20,CN(C)c1ccc(C2Nc3ccccc3C(=O)N2NS(=O)(=O)c2ccccc2)cc1 (centres undefined),1.39%

row,SMILES,inhibition
1,O=C(O)/C=C/C(=O)NNc1ccc([N+](=O)[O-])cc1,0.13%
2,NS(=O)(=O)c1ccc(NC(=O)COC(=O)CCc2c[nH]c3ccccc23)cc1,1.13%
3,COCCNC(=O)/C(C#N)=C/c1nc(N(C)C)n(-c2ccc(F)cc2)c1Cl,0.24%
4,CCOC(=O)N1CCN(C(=O)c2cc3c(ccc4ccccc43)oc2=O)CC1,4.45%
5,Cc1ccc(OCCCn2c(=O)oc3ccccc32)cc1,0.62%
6,C=CCOC(=O)C1=C(C)NC(SCC(=O)OCC)=C(C#N)C1c1ccc(C)cc1 (centres undefined),17.7% (active)
7,COc1ccccc1C1CC(=O)n2c(nc(-c3ccccc3)c2-c2ccccc2)S1 (centres undefined),8.41% (active)
8,O=C(CSc1nc(-c2ccccc2)cs1)Nc1cccc([N+](=O)[O-])c1,11.7% (active)
9,COc1ccc(OC)c(CNC(=O)c2cc(=O)[nH]c3ccc(S(=O)(=O)N4CCCC4)cc23)c1,2.57%
10,CCOC(=O)CC(=O)CSc1nc(-c2ccccc2)cc(-c2ccc(Cl)cc2)c1C#N,13.1% (active)
11,COc1cc(N/C=C2\CC(=O)NC(C)=C2C#N)cc(OC)c1OC,2.13%
12,CCC/C=C(\CCC)C(NC(=O)Cc1ccccc1)c1ccc(C(=O)OC)cc1 (centres undefined),8.71% (active)
13,Cn1nc(C(F)(F)F)c(C(=O)Nc2cccc(C(F)(F)F)c2)c1SCc1ccc(Cl)cc1,7%
14,COCCN1C(=O)N[C@@H](c2ccccc2)C(C(=O)OC)=C1C,0.8%
15,CC(C)CNC(=O)COC(=O)c1ccccc1OCC(=O)Nc1ccc(Br)cc1,1.56%
16,COCCCNc1nc2c(-c3cccc(C(F)(F)F)c3)nnn2c2ccccc12,4.26%
17,S=C1Nc2cc(Cl)ccc2Sc2ccccc21,0%
18,O=C1/C(=C/c2cccs2)CCC1C1CCCC1 (centres undefined),2.26%
19,COc1ccc(NC(=O)C2CCCN(S(=O)(=O)c3cccc4cccnc34)C2)cc1OC (centres undefined),-0.46%
